Measurements published in publication PMC5540273 (PLoS ONE, 2017).

test system: T1, JNK2; conditions: concentration: 1 μM, replicates: in singlicate; n = 1
T1 construct: gene MAPK9
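Also: KINOMEscan kinase panel screen.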

SMILES | %Inh
COc1cc2ncn(-c3cc(OCc4ccncc4)c(C(N)=O)s3)c2cc1OC [GSK336313] | 12%
OCCCNc1nccc(-c2c(-c3cccc(C(F)(F)F)c3)nn3cc(C(F)(F)F)ccc23)n1 [GW630813] | 13%
Cc1ccc(Oc2ccc(Nc3ncnc4cc[nH]c34)cc2C)cn1 | 44%
COc1cc(Nc2nccc(N3CCC(NC(=O)C(C)c4ccc(Cl)cc4)C3)n2)cc(OC)c1OC (stereo not drawn) [GSK1379757] | 6%
Nc1nc(N)c2nc(-c3ccccc3)[nH]c2n1 [SKF-12778] | 14%
COc1cc(OC)cc(-c2cc3cnc(N)nc3nc2NC(=O)NC(C)(C)C)c1 | 0%
COc1cc2nccc(Nc3cccc(Oc4ccccc4)c3)c2cc1OC.Cl [GW284543] | 31%
CCn1c(-c2ccoc2)nc2cnccc21 [SB-733887] | 0%
CCn1c(-c2nonc2N)nc2ccccc21 [SB-693162/GW549034] | 57%
COC(=O)c1c(-c2ccccc2)c2cc(C)ccc2c(=O)n1Cc1ccccc1 | 32%
CCCNC(=O)Nc1ccc(Oc2ncnc3ccn(C)c23)cc1 | 3%
COc1ccc(-c2coc3ccc(-c4nnc(SCc5cccc(C#N)c5)o4)cc23)cc1 | 17%
CCC(=O)c1c(-c2ccccc2)c2cc(Cl)ccc2c(=O)n1Cc1cc(S(C)(=O)=O)n(CC(F)F)n1 | 99.4%
CN1C(=O)C(Nc2ccccc2)=C(c2ccccc2)C1=O [SB-300079] | 0%
Cc1ccccc1COc1cc(-n2cnc3cc(Cl)ccc32)sc1C(N)=O [GW813349] | 0%
COc1cc2ncn(-c3cc(OCCCc4ccccc4)c(C(N)=O)s3)c2cc1OC [GSK205189] | 21%
COc1cc2ncn(-c3cc(OCc4ccncc4Br)c(C(N)=O)s3)c2cc1OC [GW854278] | 5%
O=C1NC(=O)C(c2ccccc2)=C1Nc1cccc(O)c1 [SB-390534] | 13%

SMILES | %Inh
Cc1cccc(-c2nc(Nc3ccc4c(cnn4C)c3)c3ccccc3n2)n1 [GW876731] | 60%
COc1ccc(CNC(=O)NC2CCN(c3ccnc(Nc4ccc(F)cc4)n3)C2)cc1 (stereo not drawn) [GSK1379706] | 9%
O=C(NCCNc1ccnc(Nc2ccc(F)cc2)n1)Nc1ccc2c(c1)OCO2 [GSK1379882] | 10%
CCS(=O)(=O)c1ccc(OC)c(Nc2ncc(-c3ccc(F)cc3)o2)c1.Cl [GW591947] | 21%
COC(=O)c1c(-c2ccccc2)c2cc(Br)ccc2c(=O)n1Cc1ccc(NC(=O)CCC(=O)O)cc1 | 99.1%
O=C(Nc1n[nH]c2cc(-c3ccccc3F)ccc12)C1CC1 [SB-733371] | 16%
Cc1nn2c(=O)cc(N3CCOCC3)nc2n1Cc1cccc(Cl)c1Cl [GSK2342769] | 15%
O=c1cc(N2CCOCC2)nc2n(Cc3ccc(F)c(Cl)c3)ccn12 [GSK2297099] | 8%
Cc1nnc(-c2ccc(C)c(-c3ccc(C(=O)O)cc3)c2)o1 [GW608005] | 0%
Cc1c(Cn2c(C)nn3c(=O)cc(N4CCO[C@H](C)C4)nc23)cccc1C(F)(F)F [GSK2373690] | 27%
Nc1ncnc2c1ncn2-c1cccc(F)c1 [SKF-97560] | 18%
Nc1ncnc2c1ncn2-c1ccc(Cl)cc1 [AH2635] | 0%
CC(C)(C)c1ccc(C(=O)Nc2cn3cc(-c4ccccc4)ccc3n2)cc1 | 0%
Nc1nc(-c2ccccc2F)c(-c2ccnc3ccccc23)s1 [GW560459] | 87%
CCC(=O)c1c(-c2ccccc2)c2cc(Cl)ccc2c(=O)n1Cc1cc(C(=O)NC2CC2)n(C)n1 | 100%
CCS(=O)c1ccc(-c2coc3ccc(-c4nnc(C)o4)cc23)cc1 (stereo not drawn) | 24%
COc1ccc(-c2cc3c(C)nc(N)nc3n([C@H]3CC[C@H](OCCO)CC3)c2=O)cn1 | 0%
O=C(Nc1ccc2c(c1)OCO2)NC1CCN(c2ccnc(NCc3ccc(F)cc3)n2)CC1 [GSK1379859] | 0%
